High-throughput results deposited in PubChem BioAssay by National Center for Advancing Translational Sciences (NCATS).
Sampled rows, rich in hits. Any-hit rate of the full collection: about 0.51%.
FMDV Renilla: Primary qHTS Assay for Foot and Mouth Disease Virus Antivirals against NCGC Sytravon and CBC Compound Libraries: Renilla Luciferase Signal; FMDV replicon cells, Renilla luciferase signal; Potency, µM (titrated, usually from 57.5 µM), usual class: inhibitors; 0.32% of 120,000 active; AID 1745857, 2022; note: nearly all actives have a fitted effect of over 55% in size
FMDV FLuc: Primary qHTS Assay for Foot and Mouth Disease Virus Antivirals against NCGC Sytravon and CBC Compound Libraries: Firefly Luciferase Signal; Potency, µM (doses to about 57.5 µM), hits mostly inhibitors; AID 1745856, 2022; 0.23% of 120,000 active; FMDV antiviral cell assay, firefly luciferase signal; note: nearly all actives have a fitted effect of over 60% in size
Each line names hits and unclear results; the compound was inactive in the other large screens. Calls come from the whole dose curve.

Nc1nccnc1C(=O)NCc1ccc(OCc2cccc(F)c2)cc1	FMDV Renilla 11µM, FMDV FLuc inconclusive
Cc1ccc(N/N=C/c2cccc(C(F)(F)F)c2)cc1Cl	none
COc1ccc(C(=O)Nc2nc3c(s2)CCCC3)cc1Cl	FMDV Renilla inconclusive
CCn1c2c(c(=O)n3ncc(C(=O)N4CCN(c5ccc(C(C)=O)cc5)CC4)c13)CN(Cc1ccc(OC)cc1)CC2	FMDV Renilla 22µM, FMDV FLuc inconclusive
COc1ccc(Cc2nc(C)c(-c3ccccc3)s2)cc1OC	FMDV Renilla 10µM, FMDV FLuc inconclusive
COc1ccc(Cl)cc1NC(=O)COC(=O)CCS(=O)(=O)c1ccc2ccccc2c1	none
COc1cc(OC)cc(-c2cc3nc(C)c(CCC(=O)Nc4ccccc4OC)c(C)n3n2)c1	FMDV FLuc 3.16µM
CC1(C)CC(=O)C2=C(C1)Nc1[nH]n(-c3ccccc3)c(=O)c1C2c1ccc(O)cc1 (stereo unspecified)	FMDV Renilla 10µM
CC(C)Cn1c(-c2ccc(F)cc2)cnc1SC1CCCCNC1=O (stereo unspecified)	none
COC(=O)C1(NC(=O)COc2cc(Cl)ccc2Cl)CCCCCC1	FMDV Renilla 5µM, FMDV FLuc inconclusive
COc1ccc(-n2cc(-c3ccc4c(c3)OCO4)n(CC(=O)Nc3cccc(C)c3C)c2=O)c(OC)c1	FMDV FLuc inconclusive
COc1ccc(CSc2nc3ccncc3n2CC(=O)Nc2ccc(C)c(F)c2)cc1	none
O=C(Cc1ccccc1)NC1CCN(c2ccc(S(=O)(=O)C(F)(F)F)cc2)CC1	FMDV Renilla 3.55µM, FMDV FLuc 3.16µM
Cc1cc(C)cc(-n2ccnc2SCC(=O)Nc2ccccc2F)c1	FMDV Renilla 20µM, FMDV FLuc inconclusive
Cc1cc(N2CCCC2)nc(Nc2ccc(NS(=O)(=O)c3ccc(Br)cc3)cc2)n1	FMDV FLuc 31.6µM
CCn1c2ccccc2c2cc(CNCC3CCNCC3)ccc21	FMDV Renilla 28µM, FMDV FLuc inconclusive
CC(Nc1ncccc1-c1nc(-c2ccccc2)no1)c1ccccc1 (stereo unspecified)	none
Cc1ccccc1CN1CCC(N2CCCCCC2)CC1	FMDV Renilla inconclusive, FMDV FLuc 25µM
CCC(NC(=O)/C=C/C(=O)O)c1ccccc1 (stereo unspecified)	none
CC(C)NS(=O)(=O)c1ccc(Cl)c(C(=O)NCc2ccc(-c3nc4ccccc4s3)o2)c1	FMDV Renilla 14.1µM, FMDV FLuc inconclusive
COc1ccccc1NC(=O)c1ccc(-c2nc(COc3ccc(C)cc3)c(C)o2)cc1	FMDV Renilla 25µM, FMDV FLuc inconclusive
O=C(CCCCl)Nc1ncc(Cc2cccc(Cl)c2)s1	none
N#CC1(NC(=O)CSCc2ccc(Cl)cc2)CCCCCC1	none
CCOc1cc(C2CC(=O)Nc3c(-c4ccc(OC)cc4)csc32)ccc1OCC(N)=O (stereo unspecified)	FMDV Renilla 8.91µM, FMDV FLuc 12.6µM
Cc1ccccc1-c1nc(C(N)=O)c2c(n1)n(-c1ccc3c(c1)OCO3)c(=O)n2C	none
Nc1nc(CN2CCN(c3ccc(F)cc3)CC2)nc(N2CCCc3ccccc32)n1	none
O=S(=O)(Nc1cccc(C(F)(F)F)c1)c1ccc(-c2cnc(C3CC3)o2)cc1	FMDV FLuc inconclusive
CCc1nnc(NC(=O)c2nc(SC)ncc2Cl)s1	none
Clc1cccc(N2CCN(c3ncnc4c3nc3n4CCCC3)CC2)c1	FMDV Renilla inconclusive
CC(=O)N1CCCc2ccc(NC(=O)c3ccc(OC(C)C)cc3)cc21	FMDV FLuc inconclusive
N#Cc1c(NC(=O)c2ccnn2C(F)F)sc2c1CCC2	FMDV Renilla 3.2µM, FMDV FLuc inconclusive
CCN(CC)C(=S)SCc1ccc(-c2csnn2)cc1	none
COc1ccc(Cl)cc1-c1nc(SC(C)C(=O)NC2CCCCC2)n[nH]1 (stereo unspecified)	none
CCCCN(CCCNC(=O)c1cc(Nc2ccc(OC)cc2OC)nc2ccccc12)Cc1ccccc1	FMDV Renilla inconclusive
CC1=C(C#N)C(c2ccccc2C)C(C#N)=C(C)N1	none
CN(CC(=O)N(C)C1CCCc2ccccc21)c1ncnc2nc[nH]c12 (stereo unspecified)	none
CCS(=O)(=O)c1ncc(N(Cc2ccccc2)Cc2ccco2)c(C(=O)Nc2cccc(Cl)c2C)n1	none
O=C(CNc1cccc(Br)c1)N(C1CCCCC1)C1CCS(=O)(=O)C1 (stereo unspecified)	none
CCc1ccc(-c2cc3c(N4CCN(c5ccccc5)CC4)nccn3n2)cc1	none
Cc1cc(NCc2ccccc2Cl)n2cnnc2n1	FMDV Renilla 16µM, FMDV FLuc inconclusive
N#Cc1c(NC(=O)c2ccnn2C(F)F)sc2c1CCCC2	FMDV Renilla 3.2µM, FMDV FLuc inconclusive
Cc1cc(C(C)(C)C)cc(C)c1CCNC(=O)c1n[nH]c(=O)c2ccccc12	none
O=C(Nc1ccc2ccccc2n1)c1ccc(S(=O)(=O)NC2CC2)cc1	none
CC(=O)c1ccccc1OCc1ccccc1C	none
COC(=O)Nc1ccc(C)c(C)c1	none
CCCn1c(SCc2nc(-c3ccccc3C)no2)nnc1-c1ccc(Cl)cc1	none
Cc1ccc(OCn2ccc(C(=O)NCc3c(C)nn(C)c3C)n2)c(C)c1	FMDV Renilla 10µM, FMDV FLuc 13µM
Cc1ccccc1NS(=O)(=O)c1c(C)nn(C)c1C	none
Cn1c(=O)c2c(nc(NCCc3ccc(F)cc3)n2Cc2ccc(F)cc2)n(C)c1=O	none
Cc1cccc(NC(=O)CCl)c1	FMDV Renilla 31.6µM, FMDV FLuc inconclusive
Cc1nc2ccccc2c(=O)n1-c1ccc(NC(=O)c2cccc([N+](=O)[O-])c2)cc1	none
O=C(/C=C/N1CCC(Cc2ccccc2)CC1)C(F)(F)F	FMDV Renilla inconclusive
CC(C)CCC(C)NC(=O)c1ccc(CN2CCCC2=O)cc1 (stereo unspecified)	none
CCCCCCCOc1ccc(/C=C/C(=O)O)cc1OC	none
Cc1cc(C(=O)N2CCN(c3cccc(C(F)(F)F)c3)CC2)cs1	none
COc1ccc(C(=O)Nc2nc(-c3nnn(-c4ccc(F)cc4F)c3C)ns2)cc1	none
COc1ccccc1OCCn1cc(C(=O)C2CC2)c2ccccc21	none
COc1ccc(-c2nc(C)c(-c3ccccc3)s2)cc1	none
COc1ccc(Nc2nc3ccccc3nc2NS(=O)(=O)c2cccc(Cl)c2)cc1	none
COc1cc(C(=O)N2CCC(N3CCCCC3)CC2)cc(OC)c1C	none
COCc1cc(C)n(CC(=O)Nc2cccc(C(F)(F)F)c2)c(=O)c1C#N	none
CC(C)CNC(=O)c1cc2cc(N(C)S(C)(=O)=O)ccc2s1	FMDV Renilla inconclusive
COc1ccc(NC(=O)CCc2c(C)nc3cc(-c4cccc(F)c4)nn3c2C)cc1Cl	FMDV FLuc 28µM
CN(Cc1ccccc1)S(=O)(=O)c1ccc2[nH]c3c(c2c1)CCCCC3	none
CCOC(=O)c1ccc(NS(=O)(=O)c2cc(Br)cc3c2N(C(C)=O)C(C)C3)cc1 (stereo unspecified)	FMDV FLuc 20µM
Cc1ccccc1C(=O)Nc1nc(-c2ccc(Br)cc2)ns1	FMDV Renilla 35.5µM, FMDV FLuc inconclusive
CCCCCS(=O)(=O)c1oc(-c2cccs2)nc1S(=O)(=O)c1ccc(C)cc1	none
COC(=O)c1cccc(NC(=O)NCCn2c(-c3ccc(F)cc3)nc3ccccc32)c1	none
CCN(c1ccc2sc(C(=O)NCCC(C)C)cc2c1)S(C)(=O)=O	FMDV Renilla 25µM, FMDV FLuc inconclusive
O=C(COC(=O)c1ccc2ccccc2n1)Nc1cc(Cl)cc(Cl)c1	none
